Test results taken from PubChem BioAssay AID651947 (Broad Institute, 2012).
Results with a measured potency or affinity are listed apart. Records with an inconclusive call do not appear. Calls of active or inactive are those of the source.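 The calls were made as follows: active = luminescence drop in HepG2 cells whose fitted half-effect dose is at most twice the top valid dose; inconclusive = flat curve with 30 to 70% signal loss, or unreliable fit; inactive = the rest.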

Test: HepG2 hepatoma cell viability loss – plate reader, dry powder, cytotoxicity control, dose response (AID 651947)
Conditions: ATP luminescence (CellTiter-Glo), 48 h, active compounds read low; at 26 µM unless noted

Which max activity does the source give for `COc1ccc(-c2nnc(SCc3ccccn3)o2)cc1` here?
The max activity was -23.2% [at 1.6 µM] (inactive).

With `c1ccc(CSc2nnc(-c3ccc(-c4ccccc4)cc3)o2)cc1` as the compound, how does the max activity read?
Its max activity is 15.5% (inactive).

For `c1ccc(-c2nnc(SCc3ccccn3)o2)cc1`, which max activity is on record?
Its max activity is 18.8% (inactive).

For `COc1ccc(-c2nnc(SCc3ccc(Cl)cc3)o2)cc1`, which max activity is on record?
Its max activity is -16.2% [at 0.38 µM] (inactive).

Which max activity does the source give for `c1ccc(CSc2nnc(-c3cccs3)o2)cc1` here?
The max activity was -27.2% [at 12 µM] (inactive).

For `c1ccc(CCc2nnc(SCc3ccccc3)o2)cc1`, which max activity is on record?
Its max activity is 22.3% [at 3 µM] (inactive).

For `Cc1ccc(CSc2nnc(-c3ccccc3)o2)cc1`, which max activity is on record?
The max activity was 15.4% [at 3 µM] (inactive).

With `CC1(O)CN(CCSc2nnc(-c3ccccc3)o2)C1` as the compound, how does the max activity read?
Its max activity is -33.4% [at 0.195 µM] (inactive).

For `c1ccc(CNCCSc2nnc(-c3ccccc3)o2)cc1`, which max activity is on record?
The max activity was -50.5% [at 1.6 µM] (inactive).

With `Fc1ccccc1-c1nnc(SCc2ccccc2)o1` as the compound, how does the max activity read?
Its max activity is -29.8% [at 0.195 µM] (inactive).

For `c1ccc(-n2cc(CSc3nnc(C4CCC4)o3)nn2)cc1`, which max activity is on record?
Its max activity is -30.4% [at 12 µM] (inactive).

Which max activity does the source give for `Clc1ccccc1CSc1nnc(-c2ccccc2)o1` here?
Its max activity is 17.5% [at 0.195 µM] (inactive).

With `FC(F)(F)c1ccc(-c2nnc(SCc3ccccc3)o2)cc1` as the compound, how does the max activity read?
The max activity was 17.4% [at 3 µM] (inactive).

For `CN(Cc1ccccc1)c1nnc(-c2ccccc2)o1`, which max activity is on record?
The max activity was -28.2% (inactive).

With `Clc1cccc(-c2nnc(SCc3ccccc3)o2)c1` as the compound, how does the max activity read?
The max activity was -48.3% [at 3 µM] (inactive).

Which max activity does the source give for `COc1ccc(CSc2nnc(-c3ccc(Cl)cc3)o2)nc1` here?
Its max activity is 20.3% [at 0.8 µM] (inactive).

Which max activity does the source give for `c1ccc(CCc2nnc(-c3ccccc3)o2)cc1` here?
The max activity was 27.6% (inactive).

With `Fc1cccc(CSc2nnc(-c3ccccc3)o2)c1` as the compound, how does the max activity read?
Its max activity is -9.21% [at 12 µM] (inactive).

With `N#Cc1cccc(-c2nnc(SCc3ccccc3)o2)c1` as the compound, how does the max activity read?
The max activity was 15.2% (inactive).

For `c1ccc(-n2cc(CSc3nnc(C4CCCC4)o3)nn2)cc1`, which max activity is on record?
The max activity was 20.3% [at 0.38 µM] (inactive).

For `Fc1ccc(-c2nnc(SCc3cn(-c4ccccc4)nn3)o2)cc1`, which max activity is on record?
Its max activity is -8.15% (inactive).
